Active and inactive are the calls of the source. The calls were made as follows: active = hit-call score of the fitted dose curve at least 0.9, where 1 is the maximum; inactive = score below 0.9.
experiment: ATG_ISRE_CIS: Attagene CIS-FACTORIAL HepG2 Assay for human Interferon Regulatory Factor 1 (IRF1) binding to an Interferon-Stimulated Response Element (ISRE) (AID 2282948); conditions: HepG2 ISRE cis-reporter (Attagene), mRNA transcription readout; actives raise or lower the signal
Procedure: ATG_CIS is a cell-based, multiplexed-readout assay that uses HepG2, a human liver cell line, with measurements taken at 24 hours after chemical dosing in a 24-well plate.ATG_ISRE_CIS is one of 52 assay component(s) measured or calculated from the ATG_CIS assay. It is designed to make measurements of mRNA induction, a form of inducible reporter, as detected with fluorescence intensity signals by Reverse transcription polymerase chain reaction (RT-PCR) and Capillary electrophoresis technology.Data from the assay component ATG_ISRE_CIS was analyzed into 1 assay endpoint. This assay endpoint, ATG_ISRE_CIS, was analyzed with bidirectional fitting relative to DMSO as the negative control and baseline of activity. Using a type of inducible reporter, measures of mRNA for gain or loss-of-signal activity can be used to understand the reporter gene at the transcription factor-level as they relate to the gene IRF1. Furthermore, this assay endpoint can be referred to as a primary readout, because this assay has produced multiple assay endpoints where this one serves a reporter gene function. To generalize the intended target to other relatable targets, this assay endpoint is annotated to the dna binding intended target family, where the subfamily is interferon regulatory factors.
Human liver HepG2 cells are transiently transfected with multiple reporter transcription units (MRTUs) in 6-well plates using FuGene 6 reagent (Roche; 3 ml FuGene/1 mg DNA). The MRTU constructs are regulated by a cis-regulating element (promoter). […] A major difference between the CIS and TRANS system is that in CIS activities of endogenous TFs are measured, whereas the TRANS assay evaluates changes in activities of exogenous, chimeric NR-Gal4 proteins. […] At the end of 24 hour incubation, total RNA was isolated using TriZol reagent (Invitrogen). The isolated RNA is then reverse-transcribed using oligo(dT) primer and Mo-MLV reverse transcriptase (Invitrogen) with DNAse I (Ambion) treatment for 30 min. The one-tenth of the produced cDNA was amplified by PCR using Taq DNA polymerase (Invitrogen) and two reporter sequence-specific primers. The PCR products were fluorescently labeled by primer extension with 6-arboxyfluorescein (6-FAM) 5'-labeled reporter sequence-specific primer (2 min at 95 C, 20 s at 68 C and 10 min at 72 C) and these products were digested with 5U of HpaI (New England Biolabs) for 2h at 37 C. The fragments were purified using Qiaquick PCR columns (Qiagen), analyzed on an ABI 3130xL genetic analyzer (Applied Biosystems) with peak positions identified by using a set of X-rhodamine (ROX)-labeled MapMarker1000 molecular weight standards (BioVentures). The raw capillary electrophoresis data was processed using Attagraph software (Attagene).

Q: Which AC50 does the source give for `CCN(CC)c1ccc(C=O)c(O)c1` here?
A: 75.4 µM (active)

Q: For `CCN=C1C=CC(=C(c2ccc(N(CC)CC)cc2)c2ccc(N(CC)CC)cc2)c2ccccc21`, which AC50 is on record?
A: 0.916 µM (active)

Q: For `Oc1ccc(C2(c3ccc(O)c(C4CCCCC4)c3)CCCCC2)cc1C1CCCCC1`, which AC50 is on record?
A: 55.9 µM (active)

Q: With `NS(=O)(=O)C(F)(F)C(F)(F)C(F)(F)C(F)(F)C(F)(F)C(F)(F)F` as the compound, how does the outcome read?
A: inactive

Q: Which AC50 does the source give for `C=CC(=O)OCC(F)(F)C(F)(F)C(F)(F)C(F)(F)C(F)(F)C(F)(F)C(F)(F)C(F)F` here?
A: 150 µM (active)

Q: For `CC(C)OC(=O)COc1ccc(Cl)cc1Cl`, which outcome is on record?
A: inactive

Q: For `CCCCCCCC/C=C\CCCCCCCC(=O)N(C)CC(=O)O`, which outcome is on record?
A: inactive

Q: With `O=C(c1ccccc1)c1ccc(Cl)cc1` as the compound, how does the outcome read?
A: inactive

Q: Which outcome does the source give for `C[Si](C)O[Si](C)C` here?
A: inactive

Q: Which outcome does the source give for `O=C(O)C(F)(F)C(F)(F)C(F)(F)C(=O)O` here?
A: inactive

Q: With `Cc1ccc(O)c(-n2nc3ccccc3n2)c1` as the compound, how does the outcome read?
A: inactive

Q: With `CC(C)CCCC(C)CCO` (stereo not given) as the compound, how does the outcome read?
A: inactive

Q: Which outcome does the source give for `CNS(=O)(=O)C(F)(F)C(F)(F)C(F)(F)C(F)(F)C(F)(F)C(F)(F)C(F)(F)C(F)(F)F` here?
A: inactive

Q: With `O=C(Cl)c1ccc(Cl)cc1Cl` as the compound, how does the outcome read?
A: inactive

Q: With `NC(=O)C(F)(F)C(F)(F)C(F)(F)C(F)(F)C(F)(F)C(F)(F)C(F)(F)F` as the compound, how does the outcome read?
A: inactive

Q: For `Cc1ccc2c(c1)OCC(=O)CO2`, which outcome is on record?
A: inactive

Q: For `CC(=O)CCC(C)C`, which outcome is on record?
A: inactive

Q: Which outcome does the source give for `FC(F)(F)C(F)(F)C(F)(F)C(F)(F)C(F)(F)C(F)(F)CC[Si](Cl)(Cl)Cl` here?
A: inactive

Q: With `COCCOCCC[Si](C)(O[Si](C)(C)C)O[Si](C)(C)C` as the compound, how does the outcome read?
A: inactive

Q: For `CC(C)(C)c1cc(Cc2cc(C(C)(C)C)c(O)c(C(C)(C)C)c2)cc(C(C)(C)C)c1O`, which outcome is on record?
A: inactive

Q: For `O=S(=O)(O)CCC(F)(F)C(F)(F)C(F)(F)C(F)(F)F`, which outcome is on record?
A: inactive

Q: Which outcome does the source give for `CC1=CC2C3C=CC(C3)C2C1C` (stereo not given) here?
A: inactive

Q: Which AC50 does the source give for `O=C(O)CCC(F)(F)C(F)(F)C(F)(F)C(F)(F)C(F)(F)C(F)(F)C(F)(F)F` here?
A: 150 µM (active)

Q: Which outcome does the source give for `COC(F)(C(F)F)C(F)(F)F` (stereo not given) here?
A: inactive

Q: Which outcome does the source give for `CCCCC(CC)COC(=O)c1ccc(N(C)C)cc1` (stereo not given) here?
A: inactive

Q: Which outcome does the source give for `N#Cc1ccccc1O` here?
A: inactive

Q: Which outcome does the source give for `CCN(CCO)S(=O)(=O)C(F)(F)C(F)(F)C(F)(F)C(F)(F)C(F)(F)C(F)(F)C(F)(F)C(F)(F)F` here?
A: inactive

Q: With `CCc1ccc(C)nc1` as the compound, how does the outcome read?
A: inactive

Q: Which outcome does the source give for `CCc1cccc(C)c1N(C(=O)C(=O)O)C(C)COC` (stereo not given) here?
A: inactive

Q: For `CSc1ccc(O)cc1C`, which outcome is on record?
A: inactive

Q: With `Oc1ccc2c(c1)CCC2` as the compound, how does the outcome read?
A: inactive

Q: For `Nc1c(Br)cc([N+](=O)[O-])cc1Br`, which outcome is on record?
A: inactive

Q: Which outcome does the source give for `CCOCN(C(=O)CS(=O)(=O)O)c1c(C)cccc1CC` here?
A: inactive

Q: For `O=C(O)C(F)(F)C(F)(F)C(F)(F)OC(F)(C(F)(F)F)C(F)(F)F`, which outcome is on record?
A: inactive

Q: For `O=C(Cl)C(F)(F)C(F)(F)C(F)(F)C(F)(F)C(F)(F)C(F)(F)F`, which outcome is on record?
A: inactive

Q: With `Cc1ccc(O)cn1` as the compound, how does the outcome read?
A: inactive

Q: For `CC(C)(C)c1cc(CCC(=O)OCC(COC(=O)CCc2cc(C(C)(C)C)c(O)c(C(C)(C)C)c2)(COC(=O)CCc2cc(C(C)(C)C)c(O)c(C(C)(C)C)c2)COC(=O)CCc2cc(C(C)(C)C)c(O)c(C(C)(C)C)c2)cc(C(C)(C)C)c1O`, which outcome is on record?
A: inactive

Q: Which outcome does the source give for `O=C(O)C(F)(F)C(F)(F)C(F)(F)OC(F)(F)F` here?
A: inactive

Q: Which outcome does the source give for `O=C1C=CC(=O)N1c1ccc(Cc2ccc(N3C(=O)C=CC3=O)cc2)cc1` here?
A: inactive

Q: For `OCC1CCCO1` (stereo not given), which outcome is on record?
A: inactive
